Compounds with a hit are over-represented: about 21% of the library has one in this group of screens.
Pf growth 96h: inhibits malaria parasite growth, 96 h | P. falciparum luciferase reporter growth, 96 h | Potency, µM (doses to about 28.7 µM), for the others: at the highest dose activity change, negative = inhibition, most hits filed as inhibitors | 320,000 tested, 6.9% active; also: potency is read from the fitted curve at half-maximal effect; % is scaled to controls: 0 for no effect and ±100 for the full control effect
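Two parasite generations (96 h, 37 C, 5% CO2) of compound exposure in infected erythrocytes (0.05% parasitemia, 2% hematocrit). Luciferase-reporter P. falciparum; decreased luminescence indicates inhibited growth, aimed at apicoplast-acting delayed death.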
Shiga inhibitor: blocks Shiga toxin action in Vero cells; Vero cells, Shiga toxin protein synthesis inhibition reporter; inhibition, % at 38.7 µM; 290,000 tested, 9.2% active; in the data active = inhibition mostly above about 28%, no sharp cut-off; inactive = mostly below about 43%; also: 0% is about no effect
AMA1 RON2 block: disrupts binding of P. falciparum AMA1 to RON2 | Potency, µM (titrated, usually from 58.2 µM), for inactives: at the top dose activity change, negative = inhibition, usual class: inhibitors | AID 720542 | AlphaScreen AMA1-biotinylated RON2 peptide binding | 360,000 tested, 0.2% active;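 also: potency is read from the fitted curve at half-maximal effect; 0% = vehicle wells and -100% = peptide control; nearly all actives have a fitted effect of over 45% in size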
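AMA1 (3D7) with his tag at 25 nM final met compounds first, then biotinylated RON2 peptide at 25 nM; detection used donor plus acceptor beads, 10 µg/mL apiece, read by AlphaScreen after 30 min at room temperature.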
Pf growth 48h: P. falciparum growth inhibition at 48 hours (one generation). 310,000 tested, 5.9% active. Potency, µM (doses to about 28.7 µM), for the others: at the highest dose activity change, negative = inhibition, hits mostly inhibitors. AID 504832. P. falciparum luciferase growth in erythrocytes, 48 h; also: potency is read from the fitted curve at half-maximal effect; % is scaled to controls: 0 for no effect and ±100 for the full control effect
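Read-out is firefly luciferase luminescence from an integrated reporter in P. falciparum, so falling signal marks reduced parasite growth. Infected erythrocytes were at 2% hematocrit and 0.1% parasitemia (final) in Albumax-supplemented RPMI 1640.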
HCV inhibitor: blocks hepatitis C virus. Huh7.5.1 HCVcc-Cre infection, luciferase reporter, 44 h. 340,000 tested, 3.4% active. Potency, µM (highest dose often 41.8 µM), without a hit: at the top dose activity change, negative = inhibition, hits mostly inhibitors; also: potency is read from the fitted curve at half-maximal effect; % is scaled to controls: 0 for no effect and ±100 for the full control effect
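Luciferase read-out (15 sec integration) after a 15 min room-temperature substrate step quantifies HCVcc-Cre infection. Cells, 1,000 per well, had compound added 4 h post-plating, then virus at ~0.5 moi, and were cultured 44 h.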
CHX counter: counter-screen for Shiga toxin inhibitors: cycloheximide protein synthesis inhibition; cell reporter, cycloheximide protein synthesis inhibition counterscreen; max response, %; 300,000 tested, 12% active; AID 2314; in the data active = max response mostly above about 13%, no sharp cut-off; inactive = mostly below about 14%; also: read at 38.3 µM for the half of the compounds with a filed dose; 0% is about no effect
Starred values were filed as active, the others as inactive; ? = inconclusive; / = no result given; + = active, no number; [ ] = another dose, or the depositor's remark. Unless noted, calls follow the shape of the dose curve; as a rule, active = well fitted curve in the direction sought with a large enough effect; inconclusive = small, poorly fitted or top-dose-only effect, or another doubt; inactive = no such curve, though single readings can be large; an effect the other way counts as inactive or inconclusive.

SMILES	Pf growth 96h	Shiga inhibitor	AMA1 RON2 block	Pf growth 48h	HCV inhibitor	CHX counter
CCOc1ccccc1NC(=O)Cn1c(-c2ccc(Cl)cc2)noc1=O	4.1µM*	-8	12%	1.7µM*	?	-2
Cc1ccc(Cl)cc1NC(=O)COC(=O)c1ccccc1O	12%	-9	2%	-18%	11%	-2
Cn1c(=O)c2ncn(CC(=O)N/N=C/c3ccco3)c2n(C)c1=O	5.9µM*	-9	8%	12%	18%	-1
O=C(OC1CCOC1=O)C1CCN(S(=O)(=O)c2c(Cl)cccc2Cl)CC1 (configuration not stated)	9%	/	-11%	?	9%	/
CN(/N=C/c1cccnc1)C1=NS(=O)(=O)c2ccccc21	?	10	0%	13%	-16%	-1
Cc1cccc(NC(=O)c2cc(S(=O)(=O)N(C)c3ccc(F)cc3)ccc2Cl)n1	0.37µM*	/	-1%	0.33µM*	-28%	/
CCOC(=O)C(=O)c1c(C)cc2ccccn12	-30%[5.75 µM]	47*	-7%	64%	-18%	23*
O=C(NC(=S)NNC(=O)c1ccco1)c1ccc(F)cc1	?	+	116%	?	?	24*
Cc1ccc(OC(=O)C23CC4CC(CC(C4)C2)C3)c(C)n1	-5%	-11	-9%	-4%	3%	1
Cc1nn2c(NCc3ccccn3)c3c(nc2c1-c1ccccc1)CCC3	4.7µM*	-13	51%	?	-67%	-5
Cc1ccc2c(CN3CCN(c4ccccc4)CC3)cc(=O)oc2c1	/	/	5%	/	/	/
C[C@@]12C(=O)Nc3ccc(Cl)cc3C(=O)N1[C@H]1c3cc(Cl)ccc3OC[C@@H]1[C@@H]2c1ccccc1	/	/	-18%	/	-11%	/
COc1ccc(CCNC(=O)c2cc3c(=O)n4ccccc4nc3n(CC3CCCO3)c2=N)cc1OC (configuration not stated)	?	21	-7%	?	8.9µM*	8
COc1cccc(C=NNC(=O)C(C)SC(C)C(=O)NN=Cc2cccc(OC)c2)c1 (configuration not stated)	/	/	4%	/	?	/
CCCCNC(=O)CSc1nnc(C)c2c(C)n(-c3ccccc3)nc12	/	74*	/	/	/	38*
C=CCn1c(CSc2nc3ccccc3s2)nnc1SCC(=O)NCc1cccnc1	28%	-3	1%	?	14%	-5
Cc1ccc(N)c2c1OCCC2=O	16%	12	-15%	?	-4%	-4
CC(=O)c1c(C)[nH]c(C(=O)OCC(=O)NC(C)c2ccccc2)c1C (configuration not stated)	/	/	2%	/	/	/
CCOC(=O)COc1cc2oc(=O)cc(C)c2cc1[N+](=O)[O-]	22%	-1	0%	64%	-4%	-3
Cc1ccc(-n2c(-c3ccc(Br)cc3)n[nH]c2=S)c(C)c1	/	/	98%	/	/	/
Cc1ccc(NC(=O)N[C@H](C(=O)O)C(C)C)c(C)c1	53%	3	-1%	14%	11%	-2
COC(=O)CCCCCCCCCC[N+]1(C)CCCCC1	52%	-2	10%[11.6 µM]	3.7µM*	14%	-3
COc1ccc(OC)c(C(O)c2coc3ccc(O)c(CN4CCOCC4)c23)c1 (configuration not stated)	17%	22	-4%	7.4µM*	?	-2
CN(C(=O)c1cccc(NC(=O)Cc2ccc(NC(=O)C3CCCN(C(=O)C4CCC4)C3)cc2)c1)C1CCCCC1 (configuration not stated)	/	/	-5%	/	?	/
CCCOc1ccc(Cn2c(C)nc([N+](=O)[O-])c2SCC(O)COC)cc1[N+](=O)[O-] (configuration not stated)	10µM*	-2	-12%	?	-17%	-4
SMILES	Pf growth 96h	Shiga inhibitor	AMA1 RON2 block	Pf growth 48h	HCV inhibitor	CHX counter
O=C(Cc1ccc(S(=O)(=O)N2CCOCC2)s1)Nc1cc(C(F)(F)F)ccc1N1CCCC1	?	/	?	12µM*	?	/
O=Cc1cn(-c2ccccc2)nc1-c1cccc([N+](=O)[O-])c1	/	/	-6%	/	/	/
O=C(N/N=C/c1cc([N+](=O)[O-])ccc1N1CCNCC1)c1ccc([N+](=O)[O-])cc1	4.1µM*	-9	23%	?	?	0
CCCCn1c(=O)[nH]c(=O)c2c1nc(-c1ccc(OC)c(Br)c1)n2CC(C)C	2.1µM*	2	-17%	?	10µM*	1
COc1cc(OC)c2c(C)cc(=O)oc2c1C(CCN1CCOCC1)c1ccc2c(c1)OCO2 (configuration not stated)	?	-5	-13%	?	?	-1
CC(C)CN(C(=O)C1CCCO1)c1c(N)n(CC(C)C)c(=O)[nH]c1=O (configuration not stated)	46%	/	-15%	-3%	-15%	/
CC1=C(/C=C/C(=C/C=C/C(C)=C/C(=O)O)c2ccc(C)cc2)C(C)(C)CCC1	/	91*	/	/	/	61*
O=C(Nc1cnc2ccccc2c1)N1CCOCC1	13%	64*	9%	120%	0%	42*
O=S(=O)(NCC1COc2ccccc2O1)c1ccc2ccccc2c1 (configuration not stated)	12%	-14	-3%	-16%	2%	0
O=C(CCC(=O)N(CC(=O)NC1CCCCC1)c1ccc(F)cc1)Nc1ccccn1	-9%	-13	21%	-5%	14%	-5
COc1cc(/C=N/Nc2nc3ccccc3[nH]2)cc(Br)c1OCC(=O)N(C)C	0.47µM*	139*	89%	0.47µM*	-15%	37*
CC(=O)c1cccc(-n2c(CCC(=O)O)ccc2-c2ccccc2)c1	3%	75*	-10%	-12%	16%	40*
CC(C)(C)C1CCc2nc(NC(=O)Cc3cn4ccsc4n3)sc2C1 (configuration not stated)	/	146*	-13%	-12%	22µM*	37*
COc1cccc(C2=CC(=O)CC(c3ccco3)C2)c1 (configuration not stated)	/	/	-16%	/	1%	/
O=C(COC(=O)c1ccccc1O)Nc1ccc(OC(F)F)cc1	9.3µM*	56*	-9%	40%	-6%	22*
COc1cc(C(=O)Nc2cc(S(=O)(=O)N3CCOCC3)ccc2N2CCOCC2)cc(OC)c1C	/	/	-9%	/	-11%	/
Cc1ccnc(Nc2nc(-c3c(C)nc4sccn34)cs2)c1	?	57	23%	3.3µM*	13µM*	32*
Cc1cc(OCCCn2cnc3ccccc3c2=O)ccc1[N+](=O)[O-]	-21%	-7	-16%	6%	1%	-3
O=C(COC(=O)c1ccc(Br)cc1)Nc1ccccc1Br	-2%	15	3%	-4%	-18%	9
Clc1ccc(Nc2c3c(nc4ncnn24)CCC3)cc1	?	-12	96%	?	-9%	-3
CCCCCCCCNC(=S)NCCN1CCCCC1	0%	-3	0%	8.3µM*	?	13
Cc1ccc(S(=O)(=O)NC(=O)Nc2c(C)n(C)n(-c3ccccc3)c2=O)cc1	12µM*	-4	8%	10%	11%	-4

Screening data as filed in PubChem.
